{
  "source": "PubChem BioAssay AID686940",
  "about": "(The Scripps Research Institute Molecular Screening Center, 2013)",
  "note": "Out of some 370,000 compounds screened, about 2,600 (0.7%) were called active.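 The calls were made as follows: active = inhibition above a per-plate cutoff, mean inhibition of test wells between control levels plus 3 SD (cut at about 38% in these data); inactive = the rest.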 The entries come from a sample that favours actives as a whole.",
  "data": [
    {"target": "COUP transcription factor 2 (Homo sapiens) (UniProt P24468)", "sequence (P24468 whole entry, looked up)": "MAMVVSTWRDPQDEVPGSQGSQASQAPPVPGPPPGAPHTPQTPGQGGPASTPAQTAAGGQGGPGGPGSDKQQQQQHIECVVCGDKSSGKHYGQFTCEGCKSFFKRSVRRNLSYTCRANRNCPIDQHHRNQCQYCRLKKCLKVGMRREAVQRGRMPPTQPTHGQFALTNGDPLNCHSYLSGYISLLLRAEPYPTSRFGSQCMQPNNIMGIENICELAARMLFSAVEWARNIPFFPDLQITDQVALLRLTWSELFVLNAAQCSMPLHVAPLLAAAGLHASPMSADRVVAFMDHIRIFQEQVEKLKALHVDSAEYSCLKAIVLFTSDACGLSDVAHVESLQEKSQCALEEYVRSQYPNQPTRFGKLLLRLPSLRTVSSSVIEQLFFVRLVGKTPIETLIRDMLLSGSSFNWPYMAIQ", "assay": "COUP-TFII reporter suppression in human cells – cell-based, luciferase reporter, HEK293T, luminescence, primary screen (AID 686940);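 also: cells cotransfected with COUP-TFII expression vector driving the NGFI-A reporter; 0% = median of COUP-TF2 test wells and 100% = reporter-only cells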", "settings": "HEK293T NGFI-A luciferase reporter, at 8.6 µM, stronger effect = higher value", "values": [
      {"smiles": "CCOC(=O)[C@]12CCCCC/C=C\\1N(Cc1ccc(OC)cc1)C(=O)[C@H]2CC(=O)NCCCN1CCCC1=O", "inhibition": "1.89% (inactive)"},
      {"smiles": "NS(=O)(=O)c1ccc(CCNC(=O)CNC(=O)Cc2ccccc2)cc1", "inhibition": "10.1% (inactive)"},
      {"smiles": "COc1ccc(CSc2nnc(SCC(=O)Nc3ccccc3C(F)(F)F)s2)cc1", "inhibition": "-6.32% (inactive)"},
      {"smiles": "O=C(c1c(F)cccc1F)N1CCN(S(=O)(=O)c2ccc3c(c2)OCCO3)CC1", "inhibition": "38.1% (active)"},
      {"smiles": "CC(C)CNS(=O)(=O)CC1NCCc2ccccc21", "note": "(stereo unspecified)", "inhibition": "10.8% (inactive)"},
      {"smiles": "O=C(Nc1ccc(S(=O)(=O)NCC2CCCO2)cc1)c1ccc(F)cc1", "note": "(stereo unspecified)", "inhibition": "45.5% (active)"},
      {"smiles": "O=C(c1cncc(Br)c1)N1CCN(c2ccc([N+](=O)[O-])cc2)CC1", "inhibition": "9.04% (inactive)"},
      {"smiles": "CC(=O)N1CCCc2cc(S(=O)(=O)N3CCCC(C(=O)N4CCN(c5cccc(Cl)c5)CC4)C3)ccc21", "note": "(stereo unspecified)", "inhibition": "76.9% (active)"},
      {"smiles": "O=C(Nc1nnc([C@H]2C[C@H](O)[C@@H](CO)O2)s1)c1cccc(Cl)c1", "inhibition": "7.36% (inactive)"},
      {"smiles": "COc1ccccc1CNC(=O)CCn1c(=O)sc2ccccc21", "inhibition": "4.05% (inactive)"},
      {"smiles": "O=C(Nc1ccc(N2CCOCC2)c(Cl)c1)c1ccc(S(=O)(=O)N2CCOCC2)cc1", "inhibition": "6.88% (inactive)"},
      {"smiles": "COc1ccc(-c2nn(C)c(=O)c3ccccc23)cc1NC(=O)COc1ccccc1", "inhibition": "-20.3% (inactive)"},
      {"smiles": "O=C(NCc1cccc(C(F)(F)F)c1)c1cccc(S(=O)(=O)N2CCN(Cc3ccccc3)CC2)c1", "inhibition": "-3.7% (inactive)"},
      {"smiles": "Cc1cc(C(=O)CSc2nc(N)cc(=O)[nH]2)c(C)n1-c1cccc(F)c1", "inhibition": "27.2% (inactive)"},
      {"smiles": "Cc1cc(C)cc(NC(=O)N2CCC(N(C)CCC(C)C)CC2)c1", "inhibition": "1.48% (inactive)"},
      {"smiles": "COC(=O)[C@@]12CCCCC3=C1N(CCC3)C(=O)[C@H]2CC(=O)NCc1cccc2ccccc12", "inhibition": "-8.73% (inactive)"},
      {"smiles": "O=C1CC[C@@]23CCCN2C(=O)CCC[C@H]3[C@H]1Cc1ccccc1", "inhibition": "-3.33% (inactive)"},
      {"smiles": "Cc1ccccc1NC(=O)COC(=O)c1ccc(Sc2ncn[nH]2)c([N+](=O)[O-])c1", "inhibition": "13.4% (inactive)"},
      {"smiles": "CCCCN1CCN(C(=O)c2ccc3c(c2)NC(=O)C(C)(C)O3)CC1", "inhibition": "-23.3% (inactive)"},
      {"smiles": "C#Cc1ccc(NC(=O)C2(C)CCN2C(=O)Cc2ccc(-c3ccccc3)cc2)cc1", "note": "(stereo unspecified)", "inhibition": "66.9% (active)"},
      {"smiles": "C#CCCN([C@H](C(=O)OC)C(C)C)S(=O)(=O)c1ccc(F)cc1Br", "inhibition": "17.9% (inactive)"},
      {"smiles": "COc1ccc(C(=O)NC2CC(C)(C)Cc3c2cnn3-c2ccccc2)c(OC)c1", "note": "(stereo unspecified)", "inhibition": "-0.91% (inactive)"},
      {"smiles": "CCC[C@H]1C(=O)CC[C@@]23CCCN2C(=O)CCC[C@@H]13", "inhibition": "-13.2% (inactive)"},
      {"smiles": "Cc1cc(C(=O)NC2CC(C)(C)Cc3c2cnn3-c2ccccc2)n[nH]1", "note": "(stereo unspecified)", "inhibition": "-4.58% (inactive)"},
      {"smiles": "CCCOc1ccc(Cc2c(O)nc(SC)[nH]c2=O)cc1C", "inhibition": "17.2% (inactive)"},
      {"smiles": "C=CCN1C(=O)[C@@H](CC(=O)NCCCOCCCC)[C@]2(C(=O)OCC)CCCCC/C=C/12", "inhibition": "-5.26% (inactive)"},
      {"smiles": "Cc1ccc(CSc2nnc(SCC(=O)NN=Cc3cc(Br)ccc3F)s2)cc1", "inhibition": "-3.85% (inactive)"},
      {"smiles": "COC(=O)[C@]12C[C@H](CC(=O)N3CCOCC3)C(=O)N(Cc3ccc(Cl)cc3Cl)C1=C[C@H](COCc1ccccc1)O[C@@H]2C", "inhibition": "-11.3% (inactive)"},
      {"smiles": "O=C(Nc1cccc(Cl)c1)OC1CC2CC1[C@H]1CCCCN1[C@H]2Cc1ccccc1", "note": "(stereo partly specified)", "inhibition": "14.6% (inactive)"},
      {"smiles": "CCC(=O)Nc1ccc2c(c1)C(=O)N(C)[C@@H]1CC[C@@H](CC(=O)NCCc3ccccc3)O[C@H]1CO2", "inhibition": "19% (inactive)"},
      {"smiles": "O=C(NCC1CCCO1)c1ccc(S(=O)(=O)Nc2ccc(F)cc2)cc1", "note": "(stereo unspecified)", "inhibition": "-7.6% (inactive)"},
      {"smiles": "COc1cccc(N(C)C(=O)[C@@H](C)[C@@H](O)c2ccc3ccccc3c2)c1", "inhibition": "-11.8% (inactive)"},
      {"smiles": "COc1ccc(NS(=O)(=O)c2ccc(NC(=O)c3ccc(N(C)S(C)(=O)=O)cc3)cc2)cc1", "inhibition": "60.6% (active)"},
      {"smiles": "O=C(Nc1nc(-c2ccc3c(c2)OCO3)cs1)c1ccncc1", "inhibition": "52.5% (active)"},
      {"smiles": "Cc1ccc(-c2nc(CS(=O)CC(=O)NC3CCCC3)c(C)o2)cc1", "note": "(stereo unspecified)", "inhibition": "12.9% (inactive)"},
      {"smiles": "CC(=O)OCCN1CCCC12CCC(c1ccccc1)CC2", "note": "(stereo unspecified)", "inhibition": "-6.1% (inactive)"},
      {"smiles": "Cc1nc(CNS(=O)(=O)c2cc([N+](=O)[O-])ccc2C)cs1", "inhibition": "-13.5% (inactive)"},
      {"smiles": "C=CCN(C)CC#Cc1ccccc1", "inhibition": "17.2% (inactive)"},
      {"smiles": "CCOC(=O)C1=C(C)NC2=C(C(=O)CC(C)(C)C2)C1c1ccc2c(c1)OCO2", "note": "(stereo unspecified)", "inhibition": "13.2% (inactive)"},
      {"smiles": "Cc1ccc(S(=O)(=O)NCCC(=O)NC2CCN(Cc3ccccc3)CC2)cc1", "inhibition": "9.92% (inactive)"},
      {"smiles": "NS(=O)(=O)c1ccc(CCNc2nc(C(F)(F)F)nc3ccccc23)cc1", "inhibition": "46.6% (active)"},
      {"smiles": "CCOC(=O)N1CCN(C(=O)C2CCCN(c3ncnc4c3sc3cccc(F)c34)C2)CC1", "note": "(stereo unspecified)", "inhibition": "-4.38% (inactive)"},
      {"smiles": "CCCC1CCC2(CCCN2CCOC(=O)NCc2ccccc2)CC1", "note": "(stereo unspecified)", "inhibition": "-2.03% (inactive)"},
      {"smiles": "CC(C)Nc1nc(NCCOc2ccccc2Cl)c2sccc2n1", "inhibition": "19.2% (inactive)"},
      {"smiles": "O=C1C(=O)N(Cc2ccc(-c3ccsc3)cc2)c2ccc(OC(F)(F)F)cc21", "inhibition": "-43.7% (inactive)"},
      {"smiles": "CCc1cc2c(NC(Cc3ccccc3)C(=O)O)ncnc2s1", "note": "(stereo unspecified)", "inhibition": "-1.84% (inactive)"}
    ]}
  ]
}
